# Results from PubChem BioAssay (NCATS).
# Several values for one entry are separate records, joined by “and”; a condition that tells them apart may be missing. Identical values can stand only once. A number with no mark means an inactive call. Results filed as inconclusive are left out. A call without a number means that no potency is given here. Activity calls are given as the source filed them. Unless noted, calls follow the shape of the dose curve; as a rule, active = well fitted curve in the direction sought with a large enough effect; inconclusive = small, poorly fitted or top-dose-only effect, or another doubt; inactive = no such curve, though single readings can be large; an effect the other way counts as inactive or inconclusive.
# Columns and labels:
# [1] = molecular target: Guanine nucleotide-binding protein G(i) subunit alpha-1 (Homo sapiens) (UniProt P63096); assay: qHTS Assay for Inhibitors of RGS12 GoLoco Motif Activity (Green Fluorophore) (AID 879);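 also: negative values mean loss of peptide binding seen as reduced polarization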
# Sequence of Guanine nucleotide-binding protein G(i) subunit alpha-1 (Homo sapiens) (P63096 whole entry, looked up): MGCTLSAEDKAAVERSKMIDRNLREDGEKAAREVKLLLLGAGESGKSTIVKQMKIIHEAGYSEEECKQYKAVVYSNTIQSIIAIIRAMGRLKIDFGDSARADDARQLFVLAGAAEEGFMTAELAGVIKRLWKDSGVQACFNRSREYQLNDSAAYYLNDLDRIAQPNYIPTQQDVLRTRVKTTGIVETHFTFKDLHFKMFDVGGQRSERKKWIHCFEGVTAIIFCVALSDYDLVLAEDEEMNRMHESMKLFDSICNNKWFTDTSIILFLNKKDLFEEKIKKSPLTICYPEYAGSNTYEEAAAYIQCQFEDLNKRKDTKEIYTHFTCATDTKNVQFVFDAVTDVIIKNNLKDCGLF
# Summary of the method: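 Fluorescence polarization assay: 50 nM Gαi1 with 10 nM FITC-labeled RGS12 GoLoco peptide in 10 mM Tris pH 7.5, 150 mM NaCl, 0.1 mM GDP, 0.05% NP40, 10 min at room temperature with compound.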
# [2] = molecular target: Muscarinic acetylcholine receptor M1 (Rattus norvegicus) (UniProt P08482); assay: qHTS Assay for Antagonists of Acetylcholine Muscarinic M1 Receptor: Measurement of IP-One Response (AID 944); also: nearly all actives have a fitted effect of over 75% in size; also: potency is read from the fitted curve at half-maximal effect
# Sequence of Muscarinic acetylcholine receptor M1 (Rattus norvegicus) (P08482 whole entry, looked up): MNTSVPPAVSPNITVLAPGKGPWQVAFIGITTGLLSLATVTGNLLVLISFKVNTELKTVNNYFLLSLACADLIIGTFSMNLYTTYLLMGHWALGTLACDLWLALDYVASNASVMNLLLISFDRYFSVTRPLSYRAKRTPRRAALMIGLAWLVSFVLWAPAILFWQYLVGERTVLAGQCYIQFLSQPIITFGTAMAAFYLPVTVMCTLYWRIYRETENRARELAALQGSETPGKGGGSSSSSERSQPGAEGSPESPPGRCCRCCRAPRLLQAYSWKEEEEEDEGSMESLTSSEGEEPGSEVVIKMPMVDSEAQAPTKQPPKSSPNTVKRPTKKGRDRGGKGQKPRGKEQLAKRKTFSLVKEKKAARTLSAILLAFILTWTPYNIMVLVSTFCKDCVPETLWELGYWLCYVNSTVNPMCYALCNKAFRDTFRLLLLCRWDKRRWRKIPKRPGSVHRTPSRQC
# Summary of the method: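 CHO cells stably expressing rat M1, pretreated 10 min with compound, then stimulated 30 min with carbachol at EC80 (200 nM) in LiCl-containing buffer pH 7.4; IP1 accumulation read by HTRF competition (665/620 nm).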
# [3] = molecular target: Pyruvate kinase (Leishmania mexicana) (UniProt Q27686); assay: qHTS Validation Assay for Inhibitors of Leishmania Mexicana Pyruvate Kinase (AID 945)
# Sequence of Pyruvate kinase (Leishmania mexicana) (Q27686 2-499 E452W): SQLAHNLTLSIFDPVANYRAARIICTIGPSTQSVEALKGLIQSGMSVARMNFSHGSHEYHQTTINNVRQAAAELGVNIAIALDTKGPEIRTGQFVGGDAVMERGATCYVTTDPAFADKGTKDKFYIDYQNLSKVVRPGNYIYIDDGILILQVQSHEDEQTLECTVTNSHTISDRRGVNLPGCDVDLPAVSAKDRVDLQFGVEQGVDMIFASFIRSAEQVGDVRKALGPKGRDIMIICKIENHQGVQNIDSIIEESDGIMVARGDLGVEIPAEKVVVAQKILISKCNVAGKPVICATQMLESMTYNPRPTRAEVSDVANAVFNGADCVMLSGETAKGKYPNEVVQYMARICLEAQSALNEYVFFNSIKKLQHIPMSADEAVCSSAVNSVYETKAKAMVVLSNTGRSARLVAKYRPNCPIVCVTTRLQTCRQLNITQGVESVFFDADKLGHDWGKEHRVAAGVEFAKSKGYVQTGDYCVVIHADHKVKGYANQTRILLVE
# Summary of the method: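 The enzyme is a highly purified E451W mutant of LmPYK used at 0.2 nM. It converts 0.5 mM PEP and 0.1 mM ADP over 1 h at room temperature; product ATP is quantified by luciferase luminescence relative to DMSO controls.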
# [4] = molecular target: Cytochrome P450 2D6 (Homo sapiens) (UniProt P10635); assay: qHTS Assay for Inhibitors and Substrates of Cytochrome P450 2D6 (AID 891); also: potency is read from the fitted curve at half-maximal effect; nearly all actives have a fitted effect of over 60% in size
# Sequence of Cytochrome P450 2D6 (Homo sapiens) (P10635 whole entry, looked up): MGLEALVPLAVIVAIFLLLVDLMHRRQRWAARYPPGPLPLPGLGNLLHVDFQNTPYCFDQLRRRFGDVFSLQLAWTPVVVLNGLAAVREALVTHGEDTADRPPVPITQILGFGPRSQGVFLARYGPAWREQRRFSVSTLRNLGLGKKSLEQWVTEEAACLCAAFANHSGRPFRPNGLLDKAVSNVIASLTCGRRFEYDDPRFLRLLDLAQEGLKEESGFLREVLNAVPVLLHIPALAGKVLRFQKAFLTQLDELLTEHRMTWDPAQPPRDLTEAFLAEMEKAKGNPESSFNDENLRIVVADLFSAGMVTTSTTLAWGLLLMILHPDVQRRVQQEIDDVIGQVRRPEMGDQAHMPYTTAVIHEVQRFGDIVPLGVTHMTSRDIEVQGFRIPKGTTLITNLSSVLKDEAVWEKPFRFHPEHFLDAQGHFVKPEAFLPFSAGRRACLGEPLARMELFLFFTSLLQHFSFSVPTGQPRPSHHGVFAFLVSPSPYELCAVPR
# Summary of the method: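 Human CYP2D6 (5 nM) with 30 uM Luciferin-ME EGE (at Km) in 100 mM KPO4, compound preincubated 10 min, then NADPH regeneration system for 60 min at room temperature. Luciferin read by luminescence; normalized to 1.43 uM quinidine.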
# [5] = qHTS Assay for Identification of Small Molecule Agonists for Hypoxia Response Element Signaling Pathway (AID 914; active = well fitted activation curve with a large enough effect in the signal ratio, with a control signal flat, not every such curve was filed as active; the % refers to the signal ratio); conditions: ME-180 HRE-bla reporter, beta-lactamase ratio, CoCl2, 17 h; stronger effect = higher value
# Summary of the method: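 Cells were plated overnight, pin-dosed with compound in a titration series, co-stimulated with EC50 CoCl2 and incubated 17 hours at 37 degrees Celsius. CCF4 substrate was then loaded, and AC50 values came from the 460nm/530nm ratio.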
# [6] = qHTS Assay for Identification of Small Molecule Agonists for Thrombopoietin (TPO) Signaling Pathway (AID 917)
# Summary of the method: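 IL-3-dependent murine pro-B Ba/F3 cells, stably transfected with human TPO receptor and GpIIb-promoter luciferase, are incubated 24 hrs at 37 C with test compound and 26 pM TPO; luciferase signal is read after 10 min at room temperature.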
# [7] = molecular target: Muscarinic acetylcholine receptor M1 (Rattus norvegicus) (UniProt P08482); assay: qHTS Assay for Antagonists of Acetylcholine Muscarinic M1 Receptor: Kinetic Measurement of Intracellular Calcium Response (AID 943); also: nearly all actives have a fitted effect of over 75% in size; also: potency is read from the fitted curve at half-maximal effect
# Summary of the method: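 CHO cells expressing rat M1 receptor, Fluo-4 loaded, preincubated 10 min with compound, then stimulated with EC80 carbachol (100 nM final). Kinetic calcium fluorescence over 4 min; response taken as peak over basal signal.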
# [8] = qHTS Assay for Identification of Small Molecule Antagonists for NFkB Signaling Pathway (AID 895; active = well fitted inhibition curve with a large enough effect in the signal ratio, with a control signal flat, not every such curve was filed as active; the % refers to the signal ratio)
# Summary of the method: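 ME-180 NFkB-bla cells (beta-lactamase under NFkB response element), plated overnight, treated with compound then 10 pM TNF alpha (about EC50) for 5 hrs at 37 C. LiveBLAzer FRET read at 460/530 nm emission, 405 nm excitation.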
# [9] = Confirmation and Secondary Assay for Modulators of Hemoglobin Beta Chain Splicing at IVS2 654 locus (AID 910);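 also: HeLa cells stably carrying EGFP split by mutant beta-globin IVS2-654 intron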
# Summary of the method: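 HeLa cells stably expressing EGFP interrupted by β-globin IVS2-654 intron, seeded overnight in Opti-MEM/2% FCS, then treated 2 days at 37 °C. Restored splicing read as total peak GFP intensity per well by laser scanning cytometry (488 nm excitation, 500–520 nm emission); 500 nM antisense PNA as control.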
# [10] = Confirmation and Secondary Assay for Modulators of Hemoglobin Beta Chain Splicing at IVS2 705 locus (AID 930);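 also: HeLa cells stably expressing the EGFP-705 splicing reporter; GFP fluorescence per well restored by corrected splicing of the IVS2-705 intron in EGFP; series mostly up to about 46 µM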
# Summary of the method: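 Splice-correction reporter: EGFP cDNA split by beta-globin intron 2 bearing the 705 mutation, stably in HeLa. Compound incubation 2 days, 37C; fluorescent objects 5-250 µm summed per well.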
# [11] = molecular target: Cytochrome P450 2C9 (Homo sapiens) (UniProt P11712); assay: qHTS Assay for Inhibitors and Substrates of Cytochrome P450 2C9 (AID 883); also: potency is read from the fitted curve at half-maximal effect; nearly all actives have a fitted effect of over 60% in size
# Sequence of Cytochrome P450 2C9 (Homo sapiens) (P11712 whole entry, looked up): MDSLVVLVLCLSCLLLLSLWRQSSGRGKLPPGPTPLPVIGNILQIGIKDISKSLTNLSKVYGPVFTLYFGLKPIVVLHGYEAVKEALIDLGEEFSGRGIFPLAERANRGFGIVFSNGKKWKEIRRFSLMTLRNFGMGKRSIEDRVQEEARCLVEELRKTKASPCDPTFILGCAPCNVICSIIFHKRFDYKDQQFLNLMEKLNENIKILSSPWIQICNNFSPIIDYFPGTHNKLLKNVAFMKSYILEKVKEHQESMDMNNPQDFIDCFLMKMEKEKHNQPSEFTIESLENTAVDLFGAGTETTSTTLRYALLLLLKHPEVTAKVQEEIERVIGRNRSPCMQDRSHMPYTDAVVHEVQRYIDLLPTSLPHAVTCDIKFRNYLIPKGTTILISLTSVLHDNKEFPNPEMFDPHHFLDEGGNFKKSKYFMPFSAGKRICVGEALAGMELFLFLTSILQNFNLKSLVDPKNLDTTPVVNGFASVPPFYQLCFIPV
# Summary of the method: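 Signal: luciferase luminescence reporting luciferin produced by CYP2C9. Conditions: 10nM enzyme, Luciferin-H 100uM at KM, 25mM KPO4, 37C, 60 min NADPH-driven reaction. Reference: 57uM sulphaphenazole as 100% inhibition.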
# [12] = molecular target: Cytochrome P450 3A4 (Homo sapiens) (UniProt P08684); assay: qHTS Assay for Inhibitors and Substrates of Cytochrome P450 3A4 (AID 884); also: nearly all actives have a fitted effect of over 50% in size; also: potency is read from the fitted curve at half-maximal effect
# Sequence of Cytochrome P450 3A4 (Homo sapiens) (P08684 whole entry, looked up): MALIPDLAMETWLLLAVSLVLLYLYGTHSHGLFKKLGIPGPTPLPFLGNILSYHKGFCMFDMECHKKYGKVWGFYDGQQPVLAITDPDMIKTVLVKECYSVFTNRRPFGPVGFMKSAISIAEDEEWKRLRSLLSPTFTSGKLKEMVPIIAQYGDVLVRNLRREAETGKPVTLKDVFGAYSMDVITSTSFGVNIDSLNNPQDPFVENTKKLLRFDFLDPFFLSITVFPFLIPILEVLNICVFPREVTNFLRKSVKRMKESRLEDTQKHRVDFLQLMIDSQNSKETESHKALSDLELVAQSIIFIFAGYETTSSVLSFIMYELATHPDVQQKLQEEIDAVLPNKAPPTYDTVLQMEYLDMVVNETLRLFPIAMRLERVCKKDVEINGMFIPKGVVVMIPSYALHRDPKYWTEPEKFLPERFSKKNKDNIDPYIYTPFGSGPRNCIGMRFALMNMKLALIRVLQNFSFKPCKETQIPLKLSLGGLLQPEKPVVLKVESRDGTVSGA
# Summary of the method: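 20 nM human CYP3A4 with 25 uM Luciferin-PPXE (at KM) in 200 mM KPO4, preincubated 10 min with compound; NADPH regeneration started a 60 min RT reaction. Luciferin detected by luminescence, normalized to 57 uM ketoconazole as full inhibition.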
# [13] = molecular target: Cytochrome P450 3A4 (Homo sapiens) (UniProt P08684); assay: qHTS Assay for Activators of Cytochrome P450 3A4 (AID 885); also: nearly all actives have a fitted effect of over 65% in size
# Summary of the method: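 Quantitative HTS format: compounds preincubated with 20nM human CYP3A4 and Luciferin-PPXE substrate at KM, reaction started by NADPH regeneration, stopped after 60 min, luciferase luminescence read 20 min later.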
smiles,measurement,setting,value
NCCCCCCCCCCN,outcome,[1],inactive
same,Potency,[2],inactive
same,Potency,[3],inactive
CN1[C@@H]2CC[C@H]1CC(OC(c1ccccc1)c1ccccc1)C2 (stereo partly drawn),outcome,[1],inactive
same,Potency,[4],2 µM (active) and 1.26 µM (active)
same,activation,[5],14.9% and 19%
same,Potency,[6],inactive
same,Potency,[3],inactive
N[C@@H](CC(=O)O)C(=O)O,outcome,[1],inactive
same,Potency,[7],inactive
same,Potency,[2],inactive
same,Potency,[3],inactive
NC(=O)C(=O)O,outcome,[1],inactive
same,Potency,[7],inactive
same,Potency,[2],inactive
same,Potency,[3],inactive
C[N+]1(C)CCC(OC(=O)C(c2ccccc2)c2ccccc2)CC1,outcome,[1],inactive
same,Potency,[8],inactive
same,activation,[5],0.751%
same,Potency,[7],15.8 nM (active)
same,Potency,[2],11.2 nM (active)
same,Potency,[3],inactive
CN1C2CCC1CC(OC(=O)C(O)c1ccccc1)C2 (stereo not drawn),outcome,[9],inactive
same,outcome,[10],inactive
Cc1nc2sccn2c(=O)c1CCN1CCC(=C(c2ccccc2)c2ccc(F)cc2)CC1,Potency,[11],31.6 µM (active)
same,Potency,[12],inactive
same,Potency,[4],7.94 µM (active)
CC(C)NC[C@H](O)COc1cccc2[nH]ccc12,outcome,[1],inactive
same,Potency,[3],inactive
CC(C(=O)O)c1ccc2c(c1)[nH]c1ccc(Cl)cc12 (stereo not drawn),Potency,[12],inactive
same,outcome,[9],inactive
same,outcome,[10],inactive
CCCCCCOc1ccccc1C(N)=O,outcome,[9],inactive
same,outcome,[10],inactive
COc1cccc(OC)c1OCCNCC1COc2ccccc2O1 (stereo not drawn),Potency,[12],3.16 µM (active)
same,Potency,[13],inactive
same,outcome,[9],inactive
same,outcome,[10],inactive
O=C(Nc1ccncc1)c1cc([N+](=O)[O-])ccc1Cl,Potency,[12],1.26 µM (active)
same,Potency,[13],inactive
N=C(N)N,Potency,[12],inactive
same,outcome,[9],inactive
same,outcome,[10],inactive
Cc1c(N)c(=O)n(-c2ccccc2)n1C,outcome,[9],inactive
same,outcome,[10],inactive
CC(C(=O)O)c1ccc(C(=O)c2cccs2)cc1 (stereo not drawn),Potency,[12],inactive
same,outcome,[9],inactive
same,outcome,[10],inactive
